Laboratory results from PubChem BioAssay AID504334 (NMMLSC, 2011).
“And” between values parts separate entries of the source, which are not always exact repeats. Identical values can stand only once. The source made the active and inactive calls.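 Rule for the calls: active = response relative to DMSO over 150%; inconclusive = yeast strain with under 70 recorded events; inactive = the rest.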

Test: yeast AGP1-GFP fluorescence change, single-dose confirmation – cell-based, flow cytometry, S. cerevisiae, cherry pick set 3 (AID 504334);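 note: median GFP fluorescence per well by flow cytometry over the all cells gate; ratio of sample to mean DMSO control signal so DMSO = 100% not 0%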
Conditions: S. cerevisiae AGP1-GFP strain, 3 h, at 10 µM, active compounds read high

Percent response vs DMSO, inactive:
Cc1cc(C)c2ccc(N)nc2c1O 101%, COc1ccccc1-c1cc(C(F)(F)F)nc(S(C)(=O)=O)n1 130%, O=C(N/N=C/c1ccccc1F)c1cccc2ccccc12 101%, O=C(O)CCCCCNc1ncnc2ccc(Br)cc12 101%, COCCCNc1nc(N)c([N+](=O)[O-])c(Nc2ccccc2OC)n1 103%, O=C(O)c1ccccc1-c1ccccc1C(=O)Nc1ccc(-c2nc3cc(Cl)ccc3o2)cc1 103%, Cc1ccc(Nc2nc(N)[nH]c(=O)c2N=O)cc1 101%, COc1cc(OC)cc(C(=O)Nc2ccc(-c3nc4ccccc4o3)cc2)c1 99.1%, Cc1nc(Nc2ccc(Cl)cc2)c(C#N)c(=O)[nH]1 101%, Cc1ccc(NC(=O)O/N=C2\CCCCC2c2ccc([N+](=O)[O-])cc2[N+](=O)[O-])cc1 (configuration not stated) 100%, COc1ccc(OC)c2c(=O)cc(C(=O)O)[nH]c12 102%, Cc1ccc2c(C)ccc(O)c2n1 102%, COc1cccc(OCc2cc(C(=O)N3CCN(C)C(c4ccccc4)C3)no2)c1 (configuration not stated) 101%, COc1ccccc1Nc1nc(NCCO)nc(N)c1[N+](=O)[O-] 99.1%, COC(=O)COc1c(Cl)cc(Cl)c2ccc(C)nc12 105%, Oc1c(I)cc(Cl)c2cccnc12 100%, COc1ccc(-c2cc(C(F)(F)F)nc(S(C)(=O)=O)n2)cc1OC 106% and 113%
